PubChem BioAssay
Several values for one entry are separate records, joined by “and”; a condition that tells them apart may be missing. Equal entries are not always repeated. Activity calls are given as the source filed them.

What was measured:
[1] = compound effects on lung adenocarcinoma cell viability – A549, calcein-AM fluorescence, 48 h, basal, profiling panel (AID 1162); details: higher = more signal
[2] = compound effects on differentiated 3T3-L1 adipocyte viability – cell-based, 3T3-L1 adipocytes, calcein-AM fluorescence, 48 h, basal, profiling panel (AID 1163); details: 3T3-L1 adipocytes viability, higher = more signal
[3] = compound effects on hepatocellular carcinoma cell viability – HepG2, calcein-AM fluorescence, 48 h, basal, profiling panel (AID 1164); details: higher = more signal
[4] = compound effects on multiple myeloma cell viability – MM1S, calcein-AM fluorescence, 48 h, basal, profiling panel (AID 1165); details: higher = more signal;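 further: viability of MM1S multiple myeloma cells under basal unstimulated conditions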
[5] = calcein-AM signal in unstimulated myeloma cells – cell-based, calcein-AM fluorescence, 48 h, PK04 Diversity Set, profiling panel (AID 1166); details: RPMI8226 myeloma viability, higher = more signal;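 further: cells grown under basal conditions without added stimulus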
[6] = JC-1 mitochondrial signal, unstimulated HepG2 cells – cell-based, JC-1 fluorescence, 24 h, 100 nL compound, profiling panel (AID 1167); details: HepG2 mitochondrial potential, higher = more signal
[7] = JC-1 mitochondrial signal, unstimulated adipocytes – cell-based, JC-1 fluorescence, 3T3-L1 adipocytes, 24 h, 100 nL compound, profiling panel (AID 1168); details: JC-1 mitochondrial fluorescence, higher = more signal, called active from +8 up or from −8 down
[8] = JC-1 mitochondrial signal, unstimulated myeloma cells – cell-based, JC-1 fluorescence, RPMI8226, 24 h, 100 nL compound, profiling panel (AID 1169); details: JC-1 mitochondrial potential fluorescence, higher = more signal
[9] = JC-1 mitochondrial signal, unstimulated MM1S myeloma – cell-based, JC-1 fluorescence, 24 h, 100 nL compound, profiling panel (AID 1170); details: MM1S mitochondrial potential, higher = more signal
[10] = resazurin metabolic signal in A549 cells – cell-based, resazurin fluorescence, 24 h, PK04 Diversity Set, profiling panel (AID 1171); details: A549 viability, higher = more signal, called active from +8 up or from −8 down
Further: test concentration not given here.

Row | Structure (SMILES) | z-score [1] | z-score [2] | z-score [3] | z-score [4] | z-score [5] | z-score [6] | z-score [7] | z-score [8] | z-score [9] | z-score [10]
1 | COC(=O)[C@@]1(Cc2ccccc2)[C@H]2c3cc(C(=O)N(C)C)n(Cc4ccc(C)c(F)c4F)c3C[C@H]2CN1C(=O)c1ccccc1 | -3.17 and -1.66 | 0.42 and 0.702 | -2.78 and -1.77 | -3.27 and -3.16 | -4.73 and -4.71 | -2.92 and -1 | -1.35 (inactive) and -1.29 (inactive) | -0.926 and -0.872 | -3 and -1.7 | -3.06 (inactive) and -1.94 (inactive)
2 | CCCCCN1CC=CC23O[C@@H]4C=CCCOC(=O)C4[C@H]2C(=O)N(C(C)CO)[C@@H]3C1=O (stereo not given in full) | -0.345 and -0.691 | 0.94 and -0.707 | -1.46 and -0.31 | 0.737 and 0.402 | 0.254 and -0.282 | -0.473 and -1.11 | -0.354 (inactive) and -0.522 (inactive) | 0.861 and -0.0156 | -0.141 and 0.641 | 1.08 (inactive) and 0.713 (inactive)
3 | CC(CO)N1C(=O)[C@@H]2C3C(=O)OCCC=C[C@H]3OC23C=CCN(c2ccc(Cl)cc2)C(=O)[C@@H]13 (stereo not given in full) | 0.112 and -0.123 | 0.194 and 0.458 | 0.47 and 1.07 | -0.725 and -0.182 | 0.622 and -0.222 | 0.242 and 0.0111 | 0.518 (inactive) and -0.689 (inactive) | 0.0601 and -0.811 | 0.936 and -0.274 | 0.189 (inactive) and 0.557 (inactive)
4 | C[N+](C)(C)CCCCNC(=O)[C@H]1C[C@H]2C(=O)N[C@@H](CCCC[N+](C)(C)C)C(=O)N2[C@H]1c1cccc(OCCO)c1 | -0.663 and -0.261 | -0.488 and -0.571 | -1.13 and -0.231 | -0.485 and -1.67 | 0.267 and 0.461 | -1.2 and -0.91 | -0.0125 (inactive) and 0.0612 (inactive) | -0.117 and 0.49 | -0.199 and -0.118 | -0.964 (inactive) and -0.711 (inactive)
5 | CON(C)C(=O)c1nnc2c3ccccc3n(S(=O)(=O)c3ccc(C)cc3)c2n1 | 0.318 and 1.25 | 0.495 and -0.447 | -1.33 and -0.298 | 0.14 and 0.0315 | 0.496 and -0.588 | -1.61 and -1.52 | -0.301 (inactive) and -0.0202 (inactive) | 0.218 and 0.4 | -0.436 and -0.72 | 0.617 (inactive) and -0.146 (inactive)
6 | CN1C(=O)C2CC=C([C@H]3Oc4ccccc4S(=O)(=O)N4CCC[C@@H]34)CC2C1=O (stereo not given in full) | -0.657 and 0.15 | -0.109 and 0.323 | -0.926 and -0.369 | 0.49 and 0.288 | -0.177 and -0.215 | -0.649 and 0.00971 | 0.243 (inactive) and 0.347 (inactive) | 0.439 and 0.341 | 0.123 and -0.0296 | 0.0976 (inactive) and -0.125 (inactive)
7 | C=CC[C@@H](O)c1ccc(O)c(F)c1 | -0.562 and 0.575 | 0.207 and 0.747 | -0.804 and -0.172 | -1.11 and 1.1 | -0.508 and -1.15 | -1.48 and -0.00596 | -1.3 (inactive) and 1.47 (inactive) | 0.345 and 0.642 | -0.347 and 1.29 | -0.694 (inactive) and 0.0466 (inactive)
8 | C[N+](C)(C)CCCCCCNC(=O)[C@@H]1C[C@@H]2C(=O)N[C@@H](CCCC[N+](C)(C)C)C(=O)N2[C@@H]1c1ccc(O)cc1 | 0.602 and 0.107 | -0.266 and -0.25 | 0.284 and -0.812 | 0.814 and -0.514 | -0.587 and 0.392 | -0.367 and -1.19 | 0.608 (inactive) and 0.109 (inactive) | -0.7 and 0.534 | -0.778 and -0.749 | 0.527 (inactive) and 0.818 (inactive)
9 | COC(=O)[C@@]1(Cc2ccccc2)[C@H]2c3cc(C(=O)N(C)C)n(C[C@H](O)CO)c3C[C@H]2CN1C(=O)c1ccccc1 | -0.876 and -0.976 | 0.318 and -0.385 | -0.76 and -1.07 | 0.112 and 0.416 | -1.95 and 0.383 | -1.04 and -0.162 | -0.0997 (inactive) and -0.187 (inactive) | -0.194 and -0.294 | -0.609 and -0.129 | -1.3 (inactive) and -0.848 (inactive)
10 | C=CCN(CCCC)C(=O)C(c1cccs1)N(C(=O)/C=C\C(=O)O)c1ccc(CCO)cc1 (stereo not given) | -0.178 and 0.505 | -0.0575 and -0.458 | 0.267 and 1.02 | 1.72 and 1.52 | 0.657 and -0.192 | 0.484 and -0.279 | -0.527 (inactive) and 0.0402 (inactive) | -0.996 and 0.19 | -0.874 and -0.407 | 0.0696 (inactive) and -0.0804 (inactive)
11 | CO[C@@H]1COC(=O)CC=C[C@H](C)[C@@H](NS(=O)(=O)c2ccc(C)cc2)COC(=O)CC=C[C@@H]1C | 0.725 and -1.15 | -0.779 and -0.0305 | 0.515 and -1.42 | 0.317 and 0.286 | -0.0273 and 0.0878 | 0.651 and -0.353 | -0.162 (inactive) and -1.02 (inactive) | -0.235 and 0.237 | 0.654 and -0.385 | -0.512 (inactive) and 1.4 (inactive)
12 | C=CCN(Cc1ccccc1)C(=O)C1N(CCCCCCO)C(=O)C2C(C(=O)O)C3C=CC21O3 (stereo not given) | -0.217 and 0.516 | 0.231 and 0.375 | -0.642 and -0.438 | -0.184 and -0.0762 | 0.462 and 1.64 | -0.678 and -0.391 | 0.201 (inactive) and 0.867 (inactive) | -0.0429 and 0.0701 | -0.252 and -0.0839 | -0.0083 (inactive) and 0.239 (inactive)
13 | C=CCN(C(=O)C(c1cccs1)N(C(=O)/C=C\C(=O)O)c1ccc(CCO)cc1)c1ccc(OC)cc1 (stereo not given) | -0.256 and 1.54 | 0.015 and -0.199 | 1.35 and 0.76 | 1 and -0.0823 | 1.2 and -0.0106 | 0.417 and 0.583 | 0.249 (inactive) and 1.26 (inactive) | 0.201 and 0.0752 | -1.07 and 1.18 | 0.307 (inactive) and 0.0568 (inactive)
